# Reference: PubChem BioAssay AID1421 (Emory University Molecular Libraries Screening Center, 2008)
# The whole screen tested about 1,300 compounds, of which about 140 (11%) were called active. A selection follows. Results with a measured potency or affinity are listed apart. A number with no mark means an inactive call. How the calls were made is not given here.
# Molecular target: Prostaglandin E2 receptor EP2 subtype (Homo sapiens) (UniProt P43116)
# Assay: compounds shifting PGE2 potency at EP2 – cell-based, human EP2, PGE2 EC50 shift, dose response (AID 1421)
# Settings: EP2-expressing cells, PGE2 EC50 shift by compound; at 20 µM
# Sequence of Prostaglandin E2 receptor EP2 subtype (Homo sapiens) (P43116 whole entry, looked up): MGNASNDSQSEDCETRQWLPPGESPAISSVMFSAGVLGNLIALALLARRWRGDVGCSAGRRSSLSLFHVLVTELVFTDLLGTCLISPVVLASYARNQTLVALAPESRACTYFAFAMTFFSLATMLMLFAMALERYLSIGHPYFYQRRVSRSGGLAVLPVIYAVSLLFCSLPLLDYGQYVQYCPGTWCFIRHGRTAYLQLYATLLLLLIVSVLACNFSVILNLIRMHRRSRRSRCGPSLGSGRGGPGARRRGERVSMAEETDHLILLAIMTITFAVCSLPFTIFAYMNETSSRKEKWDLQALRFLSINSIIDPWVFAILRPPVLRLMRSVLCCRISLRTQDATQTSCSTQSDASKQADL
row,Compound,PGE2 EC50 with compound
1,O=c1c2ccccc2c(=O)n(Cc2ccccc2)n1Cc1ccccc1,0.08 nM
2,CC(=O)Oc1ccc2ccccc2c1C(NC(=O)Cc1ccccc1)c1ccccc1 (centres undefined),0.32 nM
3,COc1ccc(CSC2=C(C#N)C(=O)NC3(CCCCC3)S2)cc1,0.76 nM
4,O=C(Nc1ccccc1N1CCCCC1)c1ccc(Cl)c([N+](=O)[O-])c1,0.55 nM
5,COc1ccc(C(=O)Nc2ccccc2N2CCCCC2)cc1[N+](=O)[O-],0.44 nM
6,Cc1cccc(-n2c(CCc3ccccc3)nnc2SCC(=O)c2ccccc2)c1,0.19 nM
7,COc1ccccc1C(CC(=O)c1ccccc1)CC(=O)c1ccccc1,0.61 nM
8,O=c1[nH]c(=S)c2c(n1-c1ccccc1)CCC2,1.62 nM
9,COc1ccc2c(-c3ccccc3)cc(N3CCOCC3)nc2c1,0.43 nM
10,Cc1cccc(/C=N/Nc2cc(N3CCOCC3)nc(N3CCOCC3)n2)c1,0.59 nM
11,CCSc1nnc(-c2ccc(Cl)cc2)c2ccccc12,2.31 nM
12,COc1ccc(C2=Nn3c(nnc3C3CCCCC3)SC2)cc1OC,0.48 nM
13,CCOC(=O)C1=C(CC)OC(N)=C(C#N)C1c1ccsc1 (centres undefined),0.52 nM
14,CCn1c2ccc(Cl)cc2c2nc3ccccc3nc21,0.4 nM
15,O=c1c2ccccc2nc(/C=C/c2ccccc2)n1CCc1ccccc1,0.1 nM
16,C=CCOc1c(Br)cc(/C=N/n2c(CC)n[nH]c2=S)cc1Br,0.13 nM
17,CC(C)c1nc(N2CCN(C(=O)c3ccccc3)CC2)c(C#N)c2c1COC(C)(C)C2,0.35 nM
18,Cc1nc2ccccn2c1C(=O)CSc1ccc(Cl)cc1Cl,5.69 nM
19,Cc1cc(C(=O)NCC(c2ccco2)N(C)C)no1 (centres undefined),0.8 nM
20,O=S(Cc1cc(Sc2ccccc2)nc(-c2ccccc2)n1)c1ccccc1 (centres undefined),0.32 nM

row,Compound,PGE2 EC50 with compound
1,CCOC(=O)CNC(=O)c1ccc2c(c1)OCCO2,0.46 nM
2,CCOC(=O)c1c(-c2ccc(C)cc2)csc1NC(=O)c1ccc(N2C(=O)CCC2=O)cc1,0.29 nM
3,CCOC(=O)c1c(NC(=O)c2ccncc2)sc(C)c1C,0.45 nM
4,CCOC(=O)c1cc2sc(C)cc2n1C(C)C(=O)OCC (centres undefined),0.35 nM
5,CCOC(=O)c1oc2ccccc2c1NC(=O)c1cccc(OC)c1OC,0.43 nM
6,CCOC(=O)c1[nH]c2ccc(OC)cc2c1NS(=O)(=O)c1ccc(Cl)s1,0.39 nM
7,Cc1ccccc1Cn1c(-c2cncs2)nc2ccccc21,0.55 nM
8,c1ccc(CCc2ccccc2-c2nc(-c3cccnc3)no2)cc1,0.18 nM
9,CCOC(=O)c1c(NC(=O)CSc2nnc(N)s2)sc(C)c1-c1ccc(C)cc1,0.35 nM
10,Cc1cccc(N=N/C(=C\O)C(=O)c2ccc(Br)cc2)c1,0.18 nM
11,Cc1cc(C)c(S(=O)(=O)O)c(C)n1,0.61 nM
12,COC(=O)c1[nH]c2ccccc2c1NS(=O)(=O)c1ccc(F)c(C)c1,0.41 nM
13,Cn1c(=O)[nH]c(=O)c2c1nc(CN1CCN(c3ccccc3F)CC1)n2CCCc1ccccc1,0.47 nM
14,S=c1[nH]nc(-c2ccc(Br)o2)n1Cc1ccccc1,0.8 nM
15,Cc1ccc2c3c(cccc13)-c1ccccc1C2=O,0.36 nM
16,Cn1c(=O)c(NCCc2ccccc2)c2c3c(cccc31)C(=O)c1ccccc1-2,0.58 nM
17,NC(=O)CSc1nnc(-c2cccc(S(=O)(=O)N3CCOCC3)c2)n1C1CCCCCC1,0.63 nM
18,Cc1noc(C)c1CSc1nc2sc3c(c2c(=O)n1C)CCCC3,0.89 nM
19,CCCSc1nc(N2CCCC2)c2c(c1C#N)CC(C)(C)OC2,0.26 nM
20,Cc1cc2ccc(C)c(C)c2nc1SCC#N,0.35 nM

row,Compound,PGE2 EC50 with compound
1,C=CCn1c(CCc2cc(C(C)(C)C)c(O)c(C(C)(C)C)c2)n[nH]c1=S,0.58 nM
2,OCCCNc1nc(-c2ccc(Cl)cc2)nnc1-c1ccc(Br)cc1,1.44 nM
3,CC(OC(=O)c1oc2ccccc2c1COc1ccccc1)C(=O)NC(N)=O (centres undefined),0.23 nM
4,CCOc1ccccc1NC(=O)c1ccccc1-c1nc(-c2ccccc2)no1,0.4 nM
5,Cc1onc(-c2ccccc2Cl)c1-c1nc(-c2ccncc2)no1,0.49 nM
6,Cc1nn2c(N3CCN(C(=O)c4ccco4)CC3)cc(C(C)(C)C)nc2c1-c1ccccc1,1.08 nM
7,Cc1ccc(NCc2n[nH]c(=S)n2Cc2ccccc2)cc1Cl,0.64 nM
8,O=C(O)/C=C/c1ccccc1Oc1ccc(Cl)cc1Cl,1.45 nM
9,COc1cc2c(cc1OC)-c1cc(Nc3ccc4c(c3)OCCO4)nc(=O)n1CC2,0.72 nM
10,COc1ccc(OC)c(/C=C/C(=O)N2CCCc3ccccc32)c1,0.28 nM
11,C=C(C)Cn1c(C)cc(C)c(S(=O)(=O)c2ccc(C)cc2)c1=O,0.32 nM
12,COC(=O)c1c(NC(=O)CSc2nnc(-c3ccco3)n2Cc2ccccc2)sc(C)c1C,0.82 nM
13,CCc1cc2cc3c(cc2nc1SCC(=O)OC(C)C)OCO3,0.14 nM
14,O=c1[nH]c2ccc(Cl)cc2c(-c2ccccc2)c1N1CCN(c2ccccn2)CC1,0.62 nM
15,CCOC(=O)C1CCN(c2c(C(=O)c3ccccc3)cnc3ccc(Cl)cc23)CC1,0.39 nM
16,O=c1[nH]c2ccc(Br)cc2c(-c2ccccc2)c1N1CCOCC1,0.39 nM
17,CCOC(=O)C1CCN(c2c(C(=O)c3ccccc3)cnc3ccc(CC)cc23)CC1,0.81 nM
18,O=C(Nc1cccc2cccnc12)c1ccc(Br)o1,0.36 nM
19,CCOP(=O)(OCC)c1nc(/C=C/c2ccccc2)oc1NCc1ccccc1,0.52 nM
